The values below come from PubChem BioAssay (NCI).

Molecules are shown by their SMILES. About 83,000 compounds went through this panel and 20% of them were active in at least one assay; those are over-represented in the sample as a whole.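 Each cell line was grown in a 96-well plate and treated with one concentration of compound for 48 hours. Values below 10 were considered active.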 Unmarked numbers belong to inactive results. The source made the active and inactive calls.

In the experiment the test system is NCI-H23 lung. Briefly: NCI-60 one-dose screen, 48 h (100 = growth as untreated, 0 = no growth, -100 = all killed). The note with it: 10 µM unless noted.
Take `COc1cc2[nH]c(C(=O)c3cc(OC)c(OC)c(OC)c3)c(N)c2cc1C#CC1CC1`: the growth is 50.3%.
Then `COc1cc2c(cc1OC)C(=O)/C(=C/c1cc(-c3ccc4c(c3)OCO4)n[nH]1)C2`, with 22.4%; and `NS(=O)(=O)c1ccc(CCNC(=O)/C=C/c2ccc(Cl)cc2)cc1`, with 107%; and `C/C(=N/NC(N)=S)C(=O)O`, with 101%.
Then `Cc1ccc(-c2ccc(Nc3ccccc3)nn2)cc1S(N)(=O)=O`, with 96.2%; and `CCC(c1ccc(OC)cc1)C(CC)c1ccc(O)c(CN2CCCCC2)c1` (stereo not drawn), with 63.5%.
In the case of `COc1cc(-c2cc(-c3nc4ccc(F)cc4[nH]3)[nH]n2)cc(OC)c1OC`, the growth is 15.8%.
The value for `COc1cccc(NC(=O)c2sc3nc4c(cc3c2N)C(=O)CCC4)c1` was 21.8%; that for `NC1(N)C=CC2=C(C=C1)C1(N)C3=C(C=CC(N)(N)C=C3)N2C2(N)C3=C(C=CC(N)(N)C=C3)N1C1=C2C=CC(N)(N)C=C1` was 79.5%; that for `COc1ccc(-c2nc3ccccn3c2-c2nc3ccc(Cl)cc3[nH]2)cc1` was 98.3%.
The value for `O=c1c(CNc2ccc(S(=O)(=O)Nc3nccs3)cc2)coc2ccccc12` was 110%; that for `CN1CCN(c2nc(-c3cccc4ccccc34)nc3sc4c(c23)CCCCCC4)CC1` was 92.2%.
Then `COc1ccc2nc(-c3cc(-c4cc(OC)c(OC)c(OC)c4)n[nH]3)[nH]c2c1`, with 7.44% (active); and `COc1cccc(-c2nn(-c3ccccc3)cc2-c2ccnc(NCCNS(=O)(=O)c3ccc(Cl)cc3)c2)c1`, with 32%.
In the case of `O=S(=O)(NCCNc1cc(-c2cn(-c3ccccc3)nc2-c2cccc(O)c2)ccn1)c1ccc(C(F)(F)F)cc1`, the growth was 41.8%.
As to `Cc1cc(C)c(NC(=O)c2sc3nc4c(cc3c2N)CCCC4)c(C)c1`, the growth was 59.8%.
Then `C/C(=N\Nc1cc(C)c2ccccc2n1)c1ccccn1`, with 14%; and `C=C1C(=O)O[C@H]2[C@H]1CC/C(Cn1cc(-c3ccc(OC)cc3)nn1)=C\CC[C@@]1(C)O[C@@H]21`, with 4.37% (active).
The value for `COC(=O)[C@]12CC[C@@H](C)[C@H](C)[C@@H]1C1=CC[C@@H]3[C@@]4(C)C[C@@H](OC(C)=O)[C@H](OC(C)=O)[C@@](C)(COC(C)=O)[C@@H]4[C@H](O)C[C@@]3(C)[C@]1(C)CC2` was 17.5%; that for `COc1cccc(-c2nn(-c3ccccc3)cc2-c2ccnc(NCCCNS(=O)(=O)c3ccc(Cl)cc3)c2)c1` was 46.9%.
The value for `O=c1c(CNc2ccc(S(=O)(=O)Nc3ncccn3)cc2)coc2ccccc12` was 102%; that for `COc1ccc(-c2cc(/C=C/C(=O)c3ccc(OC)c(OC)c3)[nH]n2)cc1` was 32.7%.
Consider `C#Cc1cc2c(N)c(C(=O)c3cc(OC)c(OC)c(OC)c3)[nH]c2cc1OC`, for which the growth is 43.1%.
The value for `O=S(=O)(NCCNc1cc(-c2cn(-c3ccccc3)nc2-c2cccc(O)c2)ccn1)c1ccc(F)cc1` was 33.6%; that for `c1ccc2[nH]c(-c3cc(-c4ccc5c(c4)OCO5)n[nH]3)nc2c1` was 68.8%; that for `COc1cccc(-c2nn(-c3ccccc3)cc2-c2ccnc(NCCCNS(=O)(=O)c3cccc(F)c3)c2)c1` was 30.2%.
The value for `COc1cc(-c2cc(-c3nc4cc(Cl)c(Cl)cc4[nH]3)[nH]n2)cc(OC)c1OC` was 75.3%; that for `Oc1cc(/C=C/c2nc(N3CCOCC3)c3cc(Cl)c(Cl)cc3n2)cc(O)c1O` was 101%; that for `Cc1cc(Nc2ccc(F)cc2)nc(N2CCN(c3ccnc4cc(Cl)ccc34)CC2)n1` was 28.9%.
The value for `COc1ccc(/C=C/C(=O)NCC(C)O)cc1` (stereo not drawn) was 93.5%; that for `COc1ccc(-c2cc(/C=C/C(=O)c3ccc(N)cc3)[nH]n2)cc1` was 27.3%; that for `CSc1ccc(N(C)c2nc(C)nc3c2CCC3)cc1` was 16.7%.
On to `OCCNc1nc(Nc2ccc(Cl)c(Cl)c2)nc2ccccc12`, for which the growth is 54.5%.
As to `COc1cc(-c2cc(-c3nc4ccccc4[nH]3)[nH]n2)cc(OC)c1OC`, the growth is 41%.
Regarding `O=C1CCN2C(=O)Nc3ccccc3C2C1` (stereo not drawn), the growth is 101%.
Consider `Cc1[c-]onc1C.Cc1[c-]onc1C.[Ag].[Ag].[NH-]S(=O)(=O)c1ccc(N=Nc2cc(N=Nc3ccc(S([NH-])(=O)=O)cc3)c3c(NC(=O)C(Cl)Cl)cccc3c2OC(=O)C(Cl)Cl)cc1`, for which the growth was 94.8%.
The value for `Clc1ccc(Cn2cc(-c3nc4ccc(Br)nc4n3Cc3ccc(Cl)cc3)c3cccnc32)cc1` was 65.9%; that for `COC(=O)[C@]12CC[C@@H](C)[C@H](C)[C@@H]1C1=CC[C@@H]3[C@@]4(C)C[C@@H](OC(C)=O)[C@H](O)[C@@](C)(COC(C)=O)[C@@H]4[C@H](O)C[C@@]3(C)[C@]1(C)CC2` was -83.3% (active).
